# Data taken from PubChem BioAssay (NCATS).
# “And” between values parts separate entries of the source, which are not always exact repeats. Equal entries are not always repeated. Inconclusive results are not listed. Entries that show only a call come without a potency. The source made the active and inactive calls. Calls come from the whole dose curve.
# Assays:
# [1] = Cytotoxicity counterscreen for inhibitors of SARS-CoV-2 cell entry (AID 1645845); note: nearly all actives have a fitted effect of over 50% in size
# Summary of the method: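 Expi293F/hACE2 cells seeded overnight; cpd pin-transferred in DMSO, 1 h preincubation, + media, 48 h 37 C 5% CO2; ATPLite 1step luminescence; normalized to cells and no cells.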
# [2] = Primary qHTS to identify inhibitors of SARS-CoV-2 cell entry (AID 1645846); details: activity change, negative = inhibition: at 57.1 µM (top of the series) unless noted; note: nearly all actives have a fitted effect of over 45% in size; note: potency is the fitted concentration of half-maximal effect
# Summary of the method: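 Luminescence readout (Bright-Glo luciferase) 48 h after pseudoparticle addition. HEK293-ACE2 cells, 1500/well; compound pre-incubation 1 h; Normalized to spike PP and bald PP.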
Compound,Potency [1],Potency [2],"activity change, negative = inhibition [2]"
O=C(O)C(=O)Nc1cccc(-c2nn[nH]n2)c1,inactive,inactive,-0.181%
CC[N+](CC)(CC(=O)Nc1c(C)cccc1C)Cc1ccccc1,,inactive,
Cc1ccc(/C=N/n2c(-c3ccccc3)csc2=S)cc1,inactive,,-8.63%
CCC(=O)O[C@]1(C(=O)CCl)[C@@H](C)C[C@H]2[C@@H]3CCC4=CC(=O)C=C[C@]4(C)[C@@]3(F)[C@@H](O)C[C@@]21C,inactive,inactive,-9.65%
CCOC(=O)C(C)(C)Oc1ccc(Cl)cc1,inactive,inactive,-63%
COc1ccc2c(c1OC)C(=O)O[C@@H]2[C@H]1c2c(cc3c(c2OC)OCO3)CCN1C,inactive,,-12.9%
CO[C@]1(NC(=O)CSC(F)F)C(=O)N2C(C(=O)O)=C(CSc3nnnn3CCO)CO[C@H]21,inactive,inactive,
CC(=O)OCC(=O)[C@@]12N=C(C)O[C@@H]1C[C@H]1[C@@H]3CCC4=CC(=O)C=C[C@]4(C)[C@H]3[C@@H](O)C[C@@]12C,inactive,inactive,-14%
C#C[C@]1(O)CC[C@H]2[C@@H]3[C@H](C)CC4=C(CCC(=O)C4)[C@H]3CC[C@@]21C,inactive,inactive,-14.1%
NC(N)=NC(=O)c1nc(Cl)c(N)nc1N,inactive,inactive,-0.658% [at 114 µM]
CC(C)OC(=O)C(C(=O)OC(C)C)=C1SC=CS1,inactive,inactive,-9.44%
Cc1cc(C(C)(C)C)c(O)c(C)c1CC1=NCCN1,inactive,inactive,-17.1%
CCN[C@H]1C[C@H](C)S(=O)(=O)c2sc(S(N)(=O)=O)cc21,inactive,inactive,-17.9%
O=S(=O)(c1cccc2cnccc12)N1CCCNCC1,inactive,inactive,-0.418%
NCCc1cnc[nH]1,inactive,inactive,0.209%
N=C(N)c1ccc2cc(OC(=O)c3ccc(N=C(N)N)cc3)ccc2c1,inactive,inactive,-3.1%
COc1ccccc1OC(=O)Oc1ccccc1OC,inactive,inactive,

Compound,Potency [1],Potency [2],"activity change, negative = inhibition [2]"
Cc1cc(C2CCCCC2)n(O)c(=O)c1,,17.8 µM (active),
CC[C@H](NC(C)C)[C@H](O)c1ccc(O)c2[nH]c(=O)ccc12,inactive,inactive,1.27%
CCCCOc1ccc(CC(=O)NO)cc1,inactive,,-20.4% and -25.7%
NC(=O)c1ncn([C@@H]2O[C@H](CO)[C@@H](O)[C@H]2O)c1N,inactive,inactive,-18.5%
CN1CC(=O)N2[C@H](c3ccc4c(c3)OCO4)c3[nH]c4ccccc4c3C[C@@H]2C1=O,inactive,inactive,-9.6%
CCCCNc1cc(C(=O)O)cc(S(N)(=O)=O)c1Oc1ccccc1,inactive,inactive,-16.4%
Nc1ccn(C2CO[C@H](CO)O2)c(=O)n1 (stereo not given in full),inactive,inactive,
CCOC(=O)[C@H](CCc1ccccc1)N[C@@H](C)C(=O)N1C(=O)N(C)C[C@H]1C(=O)O,,,-10.6%
C/C=C/C(=O)N(CC)c1ccccc1C,inactive,inactive,-9.15%
Cc1ccc2c(Cl)cc(Cl)c(O)c2n1,,inactive,
COc1ccc2[nH]c(S(=O)Cc3ncc(C)c(OC)c3C)nc2n1 (stereo not given),inactive,inactive,-10.1%
CC(C(=O)O)c1ccc(CC2CCCC2=O)cc1 (stereo not given),,inactive,
Cc1cc(C)c(/C=C2\C(=O)Nc3ccccc32)[nH]1,inactive,,-6.25%
CCOC(=O)[C@H](CCc1ccccc1)N[C@H]1CS[C@H](c2cccs2)CN(CC(=O)O)C1=O,inactive,inactive,-4.69%
CCCN(CCC)C(=O)C(CCC(=O)O)NC(=O)c1ccccc1 (stereo not given),inactive,inactive,2.74%
CC[C@H]1CN2CCc3cc(OC)c(OC)cc3[C@@H]2C[C@@H]1C[C@H]1NCCc2cc(OC)c(OC)cc21,,1.26 µM (active),
